Compounds without any hit were thinned out: in the full panel of roughly 83,000, 20% have a hit.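 Results are percent growth after 48 hours of single-concentration exposure. 100 means growth as in untreated cells, lower positive values show inhibition; negative values down to -100 show cell death.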 Unmarked numbers belong to inactive results. The source made the active and inactive calls. How the source made its calls: active means growth percent below 10; inactive means the rest.

Test systems include HCT-15 colon; HT29 colon; SNB-75 CNS; SNB-19 CNS; U251 CNS; PC-3 prostate; UACC-62 melanoma; LOX IMVI melanoma; SK-MEL-28 melanoma; SK-MEL-2 melanoma; EKVX NSCLC; SN12C renal; UO-31 renal; TK-10 renal; ACHN renal; CAKI-1 renal; A498 renal; CCRF-CEM leukemia; MOLT-4 leukemia; SK-MEL-5 melanoma.
Holding throughout (experiment): NCI-60 one-dose screen, 48 h (100 = growth as untreated, 0 = no growth, -100 = all killed)
Conditions in all cases: 10 µM unless noted

As to `COc1cc(C2CC(c3ccc(N(C)C)cc3)=NN2C(C)=O)cc(OC)c1OC` (centres undefined), the growth in the test on HCT-15 colon is 24.6%; in the test on HT29 colon, 9.83% (active); in the test with SNB-75 CNS, -23.6% (active); with SNB-19 CNS, 39.3%; in the test on U251 CNS, 29.3%; with PC-3 prostate, 29.4%. The growth was 26.9% in the test with UACC-62 melanoma; 37.6% in the test with LOX IMVI melanoma; 52.2% in the test on SK-MEL-28 melanoma; 37.1% in the test with SK-MEL-2 melanoma; 44.3% in the test on EKVX NSCLC; 37.7% with SN12C renal. Also, the growth in the test on UO-31 renal is 45.7%; in the test on TK-10 renal it was 63.4%; with ACHN renal, 44.9%; in the test with CAKI-1 renal it was 27%; in the test with A498 renal, -1.88% (active); in the test on CCRF-CEM leukemia, 11.8%. Further, the growth with MOLT-4 leukemia is 11.6%.
`Cc1ccc2sc3c(NCCCN)nc4ccccc4c3c(=O)c2c1`: the growth in the test on HCT-15 colon was -12.2% (active); in the test with HT29 colon it was -47.4% (active); in the test on SNB-75 CNS, 78.1%; in the test with SNB-19 CNS, 74.6%; in the test on U251 CNS, 6.32% (active); in the test on PC-3 prostate, 65.4%. Besides, the growth in the test on UACC-62 melanoma was 94.1%; in the test on LOX IMVI melanoma, -97.7% (active); in the test on SK-MEL-28 melanoma, 95.3%; in the test with SK-MEL-2 melanoma, 107%; in the test on EKVX NSCLC, 82.7%; in the test on SN12C renal, 69.2%. For the same compound, the growth in the test on UO-31 renal is 47.1%; in the test with TK-10 renal it was 85.2%; in the test on ACHN renal it was 20.6%; with CAKI-1 renal it was -6.43% (active); in the test with A498 renal it was 44.6%; in the test on CCRF-CEM leukemia it was 5.2% (active). Besides, in the test on MOLT-4 leukemia, the growth was -30.6% (active).
For the compound `N#CC1=C(N)Oc2c(sc3c(Br)cccc23)C1c1ccc(Br)cc1` (centres undefined), the growth in the test on HCT-15 colon was 22.4%; with HT29 colon, 1.76% (active); in the test on SNB-75 CNS it was 15%; in the test on SNB-19 CNS it was 52.6%; with U251 CNS it was 14%; in the test on PC-3 prostate, 15.3%. In addition, the growth in the test on UACC-62 melanoma was 21.2%; in the test on LOX IMVI melanoma, 21.6%; in the test on SK-MEL-28 melanoma, 50.6%; in the test on SK-MEL-2 melanoma, 8.78% (active); with EKVX NSCLC, 45.6%; in the test with SN12C renal, 25.8%. The growth in the test with UO-31 renal is 36.3%; in the test on TK-10 renal, 54.6%; in the test with ACHN renal, 56%; in the test on CAKI-1 renal, 32.8%; in the test on A498 renal it was 23.9%; in the test with CCRF-CEM leukemia, 10.1%. Moreover, the growth in the test on MOLT-4 leukemia was 7.14% (active).
Regarding `Cc1cc(O)c(C2=NN(c3ccc(S(N)(=O)=O)cc3)C(c3ccccc3O)C2)cc1Cl` (centres undefined), the growth with HCT-15 colon was 17.5%; with HT29 colon it was -18.4% (active); in the test with SNB-75 CNS, 41.5%; in the test on SNB-19 CNS, 65.4%; with U251 CNS, 2.38% (active); with PC-3 prostate, 9.8% (active). The growth in the test with UACC-62 melanoma is 21.3%; with LOX IMVI melanoma it was -89.6% (active); in the test on SK-MEL-28 melanoma, 53.9%; in the test on SK-MEL-2 melanoma, 17.4%; with EKVX NSCLC, -2.37% (active); in the test on SN12C renal it was 15.1%. Moreover, the growth was 9.61% (active) with UO-31 renal; 41.5% with TK-10 renal; 7.54% (active) with ACHN renal; 20.6% in the test with A498 renal; 12.9% with CCRF-CEM leukemia; -57.4% (active) in the test on MOLT-4 leukemia.
With `CCCCCCNC(=O)Oc1ccc(/C(=C(\C)c2ccc(Cl)cc2)c2ccc(OCCN(CC)CC)cc2)cc1`, the growth with HCT-15 colon was 1.93% (active); in the test with HT29 colon, -14.2% (active); in the test with SNB-75 CNS, 77.2%; with SNB-19 CNS it was 74.5%; in the test on U251 CNS, 41.7%; in the test on PC-3 prostate, 56.7%. Moreover, the growth with UACC-62 melanoma is 73.3%; in the test with LOX IMVI melanoma it was 44.2%; with SK-MEL-28 melanoma it was 66%; with SK-MEL-2 melanoma, 95.6%; in the test on EKVX NSCLC, 73.6%; in the test on SN12C renal, 76.2%. Also, the growth with UO-31 renal is 41.8%; in the test on TK-10 renal, 85%; in the test with ACHN renal, 85.6%; in the test on CAKI-1 renal, 89.9%; in the test with A498 renal, 93.7%; with CCRF-CEM leukemia, 54.6%. Further, the growth in the test on MOLT-4 leukemia was 35.3%.
`CCOC(=O)/C=C1\S/C(=N\Nc2ccc([N+](=O)[O-])cc2[N+](=O)[O-])N(Cc2ccccc2)C1=O`: the growth in the test with HCT-15 colon is 35.8%; in the test on HT29 colon it was 85.9%; in the test on SNB-75 CNS, 55.7%; in the test on SNB-19 CNS, 82.9%; with U251 CNS, 71.7%; in the test on PC-3 prostate it was 64.5%. For the same compound, the growth is 74.1% in the test on UACC-62 melanoma; 86% with LOX IMVI melanoma; 98.6% in the test on SK-MEL-28 melanoma; 102% in the test with SK-MEL-2 melanoma; 86.4% with EKVX NSCLC; 57.3% with SN12C renal. Moreover, the growth with UO-31 renal is 66.4%; in the test with TK-10 renal it was 115%; in the test on ACHN renal, 84.3%; in the test on CAKI-1 renal it was 81.1%; in the test with A498 renal, 70.4%; in the test with CCRF-CEM leukemia it was 39.6%. In the test on MOLT-4 leukemia, the growth was 67.5%.
With `CCCCCCCCCCCCCCCCCCOc1ccc(CC(=O)OCC[N+]2(C)CCCCC2)cc1`, the growth in the test on HCT-15 colon was 97.5%; with HT29 colon it was 91.4%; in the test with SNB-75 CNS it was 102%; in the test with SNB-19 CNS, 87.5%; with U251 CNS, 91.9%; in the test on SK-MEL-5 melanoma, 100%. Further, the growth was 88.8% in the test with UACC-62 melanoma; 94.7% in the test on LOX IMVI melanoma; 104% with SK-MEL-2 melanoma; 97.9% in the test on EKVX NSCLC; 89.1% with SN12C renal; 94.1% with UO-31 renal. In addition, the growth in the test on TK-10 renal was 99.1%; in the test with ACHN renal it was 97.5%; in the test on CAKI-1 renal, 100%; in the test with A498 renal, 100%; in the test with CCRF-CEM leukemia, 89.8%; in the test with MOLT-4 leukemia, 98.6%.
On to `CC1Cc2c(ncn3c(-c4ccc(F)cc4)nnc23)N(C)c2ccccc21` (centres undefined), for which the growth in the test with HCT-15 colon was 72%; in the test on HT29 colon, 18.3%; with SNB-75 CNS, -7.85% (active); with SNB-19 CNS it was 48.5%; in the test with U251 CNS, 39.3%; in the test with SK-MEL-5 melanoma, 96.7%. The growth was 73.5% in the test with UACC-62 melanoma; 12.6% in the test on LOX IMVI melanoma; 85.4% with SK-MEL-28 melanoma; 99.6% in the test with SK-MEL-2 melanoma; 32.8% in the test on EKVX NSCLC; 19.8% in the test on SN12C renal. In addition, the growth in the test with UO-31 renal was 27.6%; in the test with TK-10 renal, 21.8%; with ACHN renal it was 44%; in the test on CAKI-1 renal it was 55.5%; in the test on A498 renal it was 28.3%; with MOLT-4 leukemia, 82.1%.

The record behind these values is PubChem BioAssay (NCI).
